Test [1] deals with T1, Ephrin type-A receptor 3 (Homo sapiens) (UniProt P29320).
T1 sequence (whole entry): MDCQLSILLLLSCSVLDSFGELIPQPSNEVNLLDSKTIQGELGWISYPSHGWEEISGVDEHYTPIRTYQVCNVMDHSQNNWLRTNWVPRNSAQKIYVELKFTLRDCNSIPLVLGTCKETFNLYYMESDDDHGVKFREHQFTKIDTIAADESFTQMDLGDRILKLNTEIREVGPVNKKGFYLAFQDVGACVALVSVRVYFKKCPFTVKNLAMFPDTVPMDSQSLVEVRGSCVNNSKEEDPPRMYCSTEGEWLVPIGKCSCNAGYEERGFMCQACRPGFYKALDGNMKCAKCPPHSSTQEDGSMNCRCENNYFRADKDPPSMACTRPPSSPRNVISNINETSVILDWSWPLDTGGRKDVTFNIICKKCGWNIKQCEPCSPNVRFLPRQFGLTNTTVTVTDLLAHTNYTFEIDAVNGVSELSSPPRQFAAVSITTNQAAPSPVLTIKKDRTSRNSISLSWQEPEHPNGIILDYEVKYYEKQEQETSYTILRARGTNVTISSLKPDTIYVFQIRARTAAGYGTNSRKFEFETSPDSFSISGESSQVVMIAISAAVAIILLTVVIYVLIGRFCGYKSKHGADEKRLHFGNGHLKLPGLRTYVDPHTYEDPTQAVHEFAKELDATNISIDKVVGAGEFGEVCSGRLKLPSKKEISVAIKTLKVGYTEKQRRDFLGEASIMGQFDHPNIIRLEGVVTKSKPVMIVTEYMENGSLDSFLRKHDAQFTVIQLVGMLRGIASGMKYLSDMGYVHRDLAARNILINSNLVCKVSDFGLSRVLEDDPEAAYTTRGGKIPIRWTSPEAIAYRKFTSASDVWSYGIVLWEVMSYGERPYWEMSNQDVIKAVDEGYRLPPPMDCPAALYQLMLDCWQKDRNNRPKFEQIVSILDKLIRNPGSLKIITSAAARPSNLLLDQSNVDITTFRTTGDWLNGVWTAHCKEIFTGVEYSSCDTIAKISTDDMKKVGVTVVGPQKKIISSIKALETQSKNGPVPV
The following applies: at 10 µM.

For test [2], the target named is Ephrin type-A receptor 4 (Homo sapiens) (UniProt P54764). The settings on record: at 1 µM.
Ephrin type-A receptor 4 (Homo sapiens), sequence (P54764 whole entry): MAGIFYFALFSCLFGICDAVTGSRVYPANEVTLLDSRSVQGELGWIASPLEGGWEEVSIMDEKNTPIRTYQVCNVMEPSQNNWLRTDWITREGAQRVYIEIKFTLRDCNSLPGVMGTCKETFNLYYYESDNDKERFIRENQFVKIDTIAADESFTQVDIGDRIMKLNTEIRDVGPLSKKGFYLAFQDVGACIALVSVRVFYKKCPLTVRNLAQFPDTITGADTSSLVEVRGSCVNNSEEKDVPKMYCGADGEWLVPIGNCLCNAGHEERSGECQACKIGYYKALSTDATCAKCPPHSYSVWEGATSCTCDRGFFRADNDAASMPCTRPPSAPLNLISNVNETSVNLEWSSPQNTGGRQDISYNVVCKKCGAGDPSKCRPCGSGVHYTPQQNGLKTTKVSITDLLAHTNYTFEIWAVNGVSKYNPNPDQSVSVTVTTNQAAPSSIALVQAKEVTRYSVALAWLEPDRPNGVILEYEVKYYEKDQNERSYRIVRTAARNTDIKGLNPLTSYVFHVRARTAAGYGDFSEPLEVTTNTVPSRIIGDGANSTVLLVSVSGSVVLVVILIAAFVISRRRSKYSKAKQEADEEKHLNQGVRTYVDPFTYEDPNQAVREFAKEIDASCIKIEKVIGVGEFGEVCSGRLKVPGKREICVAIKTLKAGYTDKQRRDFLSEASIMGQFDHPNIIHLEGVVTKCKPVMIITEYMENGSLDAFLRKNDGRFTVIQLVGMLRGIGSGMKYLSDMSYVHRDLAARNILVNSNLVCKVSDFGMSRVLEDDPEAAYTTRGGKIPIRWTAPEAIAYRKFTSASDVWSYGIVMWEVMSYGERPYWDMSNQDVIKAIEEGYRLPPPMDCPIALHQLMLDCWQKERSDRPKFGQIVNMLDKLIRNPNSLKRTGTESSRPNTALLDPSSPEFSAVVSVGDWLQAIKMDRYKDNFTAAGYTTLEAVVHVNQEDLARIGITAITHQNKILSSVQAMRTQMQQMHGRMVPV
Test [3] has the same target. The settings on record: at 10 µM.
Test [4] deals with Ephrin type-A receptor 5 (Homo sapiens) (UniProt P54756). The settings on record: at 1 µM.
Ephrin type-A receptor 5 (Homo sapiens), sequence (P54756 whole entry): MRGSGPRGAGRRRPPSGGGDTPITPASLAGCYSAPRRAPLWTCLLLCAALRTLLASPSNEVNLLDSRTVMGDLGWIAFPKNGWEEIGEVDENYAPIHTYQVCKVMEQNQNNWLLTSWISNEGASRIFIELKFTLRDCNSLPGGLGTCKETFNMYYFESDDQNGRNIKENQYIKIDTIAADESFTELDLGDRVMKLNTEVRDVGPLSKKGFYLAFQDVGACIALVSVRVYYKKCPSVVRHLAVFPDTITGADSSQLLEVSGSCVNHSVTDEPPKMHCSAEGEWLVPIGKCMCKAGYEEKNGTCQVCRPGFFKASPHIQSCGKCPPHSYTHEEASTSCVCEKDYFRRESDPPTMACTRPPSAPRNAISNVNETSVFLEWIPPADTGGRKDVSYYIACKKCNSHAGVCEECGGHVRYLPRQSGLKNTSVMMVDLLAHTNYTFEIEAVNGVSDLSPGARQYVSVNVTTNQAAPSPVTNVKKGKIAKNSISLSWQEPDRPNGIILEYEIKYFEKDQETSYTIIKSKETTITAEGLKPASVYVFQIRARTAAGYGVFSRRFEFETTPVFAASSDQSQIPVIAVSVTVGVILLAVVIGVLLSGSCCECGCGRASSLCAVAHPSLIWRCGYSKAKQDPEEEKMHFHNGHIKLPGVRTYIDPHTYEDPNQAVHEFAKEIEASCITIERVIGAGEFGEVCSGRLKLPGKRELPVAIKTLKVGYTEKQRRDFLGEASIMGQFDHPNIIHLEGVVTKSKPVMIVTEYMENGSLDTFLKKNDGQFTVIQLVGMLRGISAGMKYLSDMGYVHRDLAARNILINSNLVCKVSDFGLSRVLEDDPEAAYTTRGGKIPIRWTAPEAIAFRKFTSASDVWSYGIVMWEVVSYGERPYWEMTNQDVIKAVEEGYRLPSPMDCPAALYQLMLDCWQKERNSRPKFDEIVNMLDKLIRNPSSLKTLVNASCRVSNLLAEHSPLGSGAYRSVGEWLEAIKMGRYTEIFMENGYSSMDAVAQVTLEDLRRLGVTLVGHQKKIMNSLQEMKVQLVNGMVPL
For test [5] the target is unchanged. The settings on record: at 10 µM.
Test [6] has as its target Ephrin type-A receptor 7 (Homo sapiens) (UniProt Q15375). The settings on record: at 1 µM.
Test [7] has the same target. The following applies: at 10 µM.
Test [8] addresses T2, Ephrin type-A receptor 8 (Homo sapiens) (UniProt P29322).
T2 sequence (whole entry): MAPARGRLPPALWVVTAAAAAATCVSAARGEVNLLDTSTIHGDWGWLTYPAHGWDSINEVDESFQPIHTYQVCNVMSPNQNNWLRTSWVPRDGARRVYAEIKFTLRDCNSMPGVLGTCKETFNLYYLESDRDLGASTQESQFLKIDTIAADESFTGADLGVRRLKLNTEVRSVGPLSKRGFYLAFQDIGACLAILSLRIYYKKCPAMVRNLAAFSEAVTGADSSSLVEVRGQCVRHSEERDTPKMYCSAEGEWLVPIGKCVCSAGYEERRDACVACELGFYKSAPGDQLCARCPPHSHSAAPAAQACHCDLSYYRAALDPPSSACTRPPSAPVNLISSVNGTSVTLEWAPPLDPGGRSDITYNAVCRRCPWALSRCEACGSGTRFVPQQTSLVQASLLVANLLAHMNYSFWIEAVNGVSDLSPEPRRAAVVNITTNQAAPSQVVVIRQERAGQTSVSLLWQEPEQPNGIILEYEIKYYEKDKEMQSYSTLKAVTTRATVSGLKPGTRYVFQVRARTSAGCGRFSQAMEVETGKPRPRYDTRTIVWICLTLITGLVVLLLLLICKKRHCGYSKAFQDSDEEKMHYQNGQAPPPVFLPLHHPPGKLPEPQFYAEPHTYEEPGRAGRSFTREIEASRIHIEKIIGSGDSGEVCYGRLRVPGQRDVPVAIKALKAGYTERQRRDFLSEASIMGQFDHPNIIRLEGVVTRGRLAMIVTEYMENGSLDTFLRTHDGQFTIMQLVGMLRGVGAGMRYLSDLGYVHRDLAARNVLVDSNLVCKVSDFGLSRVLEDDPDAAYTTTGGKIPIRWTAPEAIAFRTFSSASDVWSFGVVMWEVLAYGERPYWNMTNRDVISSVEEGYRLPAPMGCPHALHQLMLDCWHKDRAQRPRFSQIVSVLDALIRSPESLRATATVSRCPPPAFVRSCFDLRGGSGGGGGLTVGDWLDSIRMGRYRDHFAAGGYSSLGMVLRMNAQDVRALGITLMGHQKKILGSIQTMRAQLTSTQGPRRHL
The settings on record: at 1 µM.

The target of test [9] is T2, Ephrin type-A receptor 8 (Homo sapiens). The settings on record: at 10 µM.
The target of test [10] is T3, Ephrin type-B receptor 1 (Homo sapiens) (UniProt P54762).
T3 sequence (whole entry): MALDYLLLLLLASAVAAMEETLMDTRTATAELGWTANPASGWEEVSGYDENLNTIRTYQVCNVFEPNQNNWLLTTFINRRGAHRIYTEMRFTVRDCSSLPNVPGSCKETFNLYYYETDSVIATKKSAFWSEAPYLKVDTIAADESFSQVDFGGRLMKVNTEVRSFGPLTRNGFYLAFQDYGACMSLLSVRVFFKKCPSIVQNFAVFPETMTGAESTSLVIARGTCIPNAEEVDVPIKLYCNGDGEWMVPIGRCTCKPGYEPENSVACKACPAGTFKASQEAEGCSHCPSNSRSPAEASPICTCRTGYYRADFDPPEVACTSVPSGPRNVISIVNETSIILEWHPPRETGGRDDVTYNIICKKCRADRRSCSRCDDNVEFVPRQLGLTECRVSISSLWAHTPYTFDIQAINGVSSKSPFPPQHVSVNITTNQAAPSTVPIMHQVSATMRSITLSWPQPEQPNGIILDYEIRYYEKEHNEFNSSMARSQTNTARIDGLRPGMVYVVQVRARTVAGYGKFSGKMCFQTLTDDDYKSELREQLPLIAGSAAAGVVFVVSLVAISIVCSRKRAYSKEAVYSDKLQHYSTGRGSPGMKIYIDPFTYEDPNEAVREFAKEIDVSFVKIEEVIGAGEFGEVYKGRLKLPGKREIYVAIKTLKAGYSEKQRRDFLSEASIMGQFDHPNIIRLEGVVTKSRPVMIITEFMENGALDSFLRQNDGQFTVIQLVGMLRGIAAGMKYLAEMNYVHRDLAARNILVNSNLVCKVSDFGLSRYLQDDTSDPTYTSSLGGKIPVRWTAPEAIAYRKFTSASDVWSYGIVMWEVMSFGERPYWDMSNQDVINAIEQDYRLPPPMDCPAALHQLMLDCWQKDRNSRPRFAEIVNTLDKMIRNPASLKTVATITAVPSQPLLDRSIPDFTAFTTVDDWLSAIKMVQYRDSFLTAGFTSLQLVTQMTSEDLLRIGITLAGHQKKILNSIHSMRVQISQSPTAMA
The following applies: at 1 µM.

Test [11] deals with T3, Ephrin type-B receptor 1 (Homo sapiens). The settings on record: at 10 µM.
In test [12] the target is T4, Ephrin type-B receptor 2 (Homo sapiens) (UniProt P29323).
T4 sequence (whole entry): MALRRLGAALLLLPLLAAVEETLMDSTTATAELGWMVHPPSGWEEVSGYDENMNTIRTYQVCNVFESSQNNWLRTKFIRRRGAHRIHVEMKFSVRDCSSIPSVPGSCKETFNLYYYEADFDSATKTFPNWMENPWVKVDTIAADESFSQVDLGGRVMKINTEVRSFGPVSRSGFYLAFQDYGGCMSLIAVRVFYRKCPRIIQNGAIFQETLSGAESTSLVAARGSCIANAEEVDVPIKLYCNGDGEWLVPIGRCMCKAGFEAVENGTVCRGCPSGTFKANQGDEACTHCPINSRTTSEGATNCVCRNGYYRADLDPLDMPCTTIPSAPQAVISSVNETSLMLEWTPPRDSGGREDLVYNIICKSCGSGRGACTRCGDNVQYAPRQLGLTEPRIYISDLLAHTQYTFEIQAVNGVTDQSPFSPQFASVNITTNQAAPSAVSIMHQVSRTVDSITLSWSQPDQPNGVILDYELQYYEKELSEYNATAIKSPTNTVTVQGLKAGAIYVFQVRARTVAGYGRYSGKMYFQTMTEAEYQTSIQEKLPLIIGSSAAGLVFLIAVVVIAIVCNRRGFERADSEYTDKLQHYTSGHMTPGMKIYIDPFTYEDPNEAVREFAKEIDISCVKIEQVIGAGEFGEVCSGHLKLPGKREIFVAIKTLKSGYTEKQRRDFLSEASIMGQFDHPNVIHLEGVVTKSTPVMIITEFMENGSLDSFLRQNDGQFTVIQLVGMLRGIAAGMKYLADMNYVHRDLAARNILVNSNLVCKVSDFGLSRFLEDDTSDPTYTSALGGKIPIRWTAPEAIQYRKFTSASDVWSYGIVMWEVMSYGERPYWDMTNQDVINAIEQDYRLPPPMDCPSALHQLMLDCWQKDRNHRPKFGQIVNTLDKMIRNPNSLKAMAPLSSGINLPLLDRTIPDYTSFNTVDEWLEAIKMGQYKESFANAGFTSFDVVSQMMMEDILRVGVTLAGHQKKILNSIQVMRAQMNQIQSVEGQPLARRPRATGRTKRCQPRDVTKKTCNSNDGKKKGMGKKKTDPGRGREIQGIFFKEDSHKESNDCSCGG
The following applies: at 1 µM.

Test [13] addresses T4, Ephrin type-B receptor 2 (Homo sapiens). The following applies: at 10 µM.
The target in test [14] is T5, Ephrin type-B receptor 3 (Homo sapiens) (UniProt P54753).
T5 sequence (whole entry): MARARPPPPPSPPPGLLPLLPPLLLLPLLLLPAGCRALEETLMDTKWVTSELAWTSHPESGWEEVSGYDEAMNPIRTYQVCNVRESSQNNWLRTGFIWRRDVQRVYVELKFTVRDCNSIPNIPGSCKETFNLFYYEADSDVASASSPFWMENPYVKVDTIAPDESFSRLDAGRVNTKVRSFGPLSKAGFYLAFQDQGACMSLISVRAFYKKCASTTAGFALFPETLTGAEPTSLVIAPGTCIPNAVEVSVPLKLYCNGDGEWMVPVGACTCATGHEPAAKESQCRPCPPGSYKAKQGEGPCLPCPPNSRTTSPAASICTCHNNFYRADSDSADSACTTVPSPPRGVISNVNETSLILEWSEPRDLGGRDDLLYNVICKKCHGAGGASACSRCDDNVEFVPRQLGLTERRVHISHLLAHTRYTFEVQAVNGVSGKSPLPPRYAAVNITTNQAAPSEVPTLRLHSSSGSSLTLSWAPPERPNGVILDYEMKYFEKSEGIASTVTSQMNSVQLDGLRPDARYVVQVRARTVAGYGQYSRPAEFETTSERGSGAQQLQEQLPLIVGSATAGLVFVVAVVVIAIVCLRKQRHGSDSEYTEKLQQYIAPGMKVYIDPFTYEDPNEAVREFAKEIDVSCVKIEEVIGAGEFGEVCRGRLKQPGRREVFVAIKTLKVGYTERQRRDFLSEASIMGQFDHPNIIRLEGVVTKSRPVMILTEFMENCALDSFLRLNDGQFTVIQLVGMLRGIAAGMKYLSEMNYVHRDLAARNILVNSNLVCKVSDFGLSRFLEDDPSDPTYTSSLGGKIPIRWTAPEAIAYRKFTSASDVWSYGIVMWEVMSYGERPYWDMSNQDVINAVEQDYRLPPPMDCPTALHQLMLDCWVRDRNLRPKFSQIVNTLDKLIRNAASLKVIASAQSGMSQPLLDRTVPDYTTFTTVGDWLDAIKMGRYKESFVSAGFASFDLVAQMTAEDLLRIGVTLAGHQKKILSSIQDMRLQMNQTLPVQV
The following applies: at 1 µM.

Test [15] addresses T5, Ephrin type-B receptor 3 (Homo sapiens). The following applies: at 10 µM.
Test [16] addresses T6, Ephrin type-B receptor 4 (Homo sapiens) (UniProt P54760).
T6 sequence (whole entry): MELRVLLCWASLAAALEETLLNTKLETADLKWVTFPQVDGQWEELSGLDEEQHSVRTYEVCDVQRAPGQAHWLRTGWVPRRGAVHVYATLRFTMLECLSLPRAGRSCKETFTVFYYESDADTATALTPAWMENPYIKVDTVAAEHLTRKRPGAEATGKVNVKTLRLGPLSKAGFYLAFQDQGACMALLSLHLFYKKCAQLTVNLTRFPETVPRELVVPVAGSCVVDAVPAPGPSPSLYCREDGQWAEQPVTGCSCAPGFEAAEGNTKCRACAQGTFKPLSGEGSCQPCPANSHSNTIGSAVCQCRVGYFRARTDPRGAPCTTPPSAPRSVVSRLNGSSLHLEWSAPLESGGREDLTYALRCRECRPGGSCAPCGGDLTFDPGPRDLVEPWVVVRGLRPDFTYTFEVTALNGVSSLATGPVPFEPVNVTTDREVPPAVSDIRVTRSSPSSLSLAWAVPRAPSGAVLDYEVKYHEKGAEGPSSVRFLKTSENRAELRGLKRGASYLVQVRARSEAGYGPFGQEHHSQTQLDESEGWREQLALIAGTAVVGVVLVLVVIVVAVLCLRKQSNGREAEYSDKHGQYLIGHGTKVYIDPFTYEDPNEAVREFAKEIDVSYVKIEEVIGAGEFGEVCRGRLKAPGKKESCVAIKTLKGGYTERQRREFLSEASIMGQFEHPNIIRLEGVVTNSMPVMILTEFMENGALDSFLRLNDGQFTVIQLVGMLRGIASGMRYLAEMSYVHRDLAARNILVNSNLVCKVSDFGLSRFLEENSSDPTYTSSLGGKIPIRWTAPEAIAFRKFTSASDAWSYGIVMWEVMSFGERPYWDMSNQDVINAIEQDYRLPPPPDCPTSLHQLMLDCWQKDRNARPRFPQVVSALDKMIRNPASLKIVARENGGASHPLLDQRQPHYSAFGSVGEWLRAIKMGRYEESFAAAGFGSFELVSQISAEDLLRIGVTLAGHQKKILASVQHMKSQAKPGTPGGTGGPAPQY
The settings on record: at 1 µM.

Test [17] deals with T6, Ephrin type-B receptor 4 (Homo sapiens). The settings on record: at 10 µM.
For test [18], the target named is Receptor tyrosine-protein kinase erbB-4 (Homo sapiens) (UniProt Q15303). The settings on record: at 1 µM.
Receptor tyrosine-protein kinase erbB-4 (Homo sapiens), sequence (Q15303 whole entry): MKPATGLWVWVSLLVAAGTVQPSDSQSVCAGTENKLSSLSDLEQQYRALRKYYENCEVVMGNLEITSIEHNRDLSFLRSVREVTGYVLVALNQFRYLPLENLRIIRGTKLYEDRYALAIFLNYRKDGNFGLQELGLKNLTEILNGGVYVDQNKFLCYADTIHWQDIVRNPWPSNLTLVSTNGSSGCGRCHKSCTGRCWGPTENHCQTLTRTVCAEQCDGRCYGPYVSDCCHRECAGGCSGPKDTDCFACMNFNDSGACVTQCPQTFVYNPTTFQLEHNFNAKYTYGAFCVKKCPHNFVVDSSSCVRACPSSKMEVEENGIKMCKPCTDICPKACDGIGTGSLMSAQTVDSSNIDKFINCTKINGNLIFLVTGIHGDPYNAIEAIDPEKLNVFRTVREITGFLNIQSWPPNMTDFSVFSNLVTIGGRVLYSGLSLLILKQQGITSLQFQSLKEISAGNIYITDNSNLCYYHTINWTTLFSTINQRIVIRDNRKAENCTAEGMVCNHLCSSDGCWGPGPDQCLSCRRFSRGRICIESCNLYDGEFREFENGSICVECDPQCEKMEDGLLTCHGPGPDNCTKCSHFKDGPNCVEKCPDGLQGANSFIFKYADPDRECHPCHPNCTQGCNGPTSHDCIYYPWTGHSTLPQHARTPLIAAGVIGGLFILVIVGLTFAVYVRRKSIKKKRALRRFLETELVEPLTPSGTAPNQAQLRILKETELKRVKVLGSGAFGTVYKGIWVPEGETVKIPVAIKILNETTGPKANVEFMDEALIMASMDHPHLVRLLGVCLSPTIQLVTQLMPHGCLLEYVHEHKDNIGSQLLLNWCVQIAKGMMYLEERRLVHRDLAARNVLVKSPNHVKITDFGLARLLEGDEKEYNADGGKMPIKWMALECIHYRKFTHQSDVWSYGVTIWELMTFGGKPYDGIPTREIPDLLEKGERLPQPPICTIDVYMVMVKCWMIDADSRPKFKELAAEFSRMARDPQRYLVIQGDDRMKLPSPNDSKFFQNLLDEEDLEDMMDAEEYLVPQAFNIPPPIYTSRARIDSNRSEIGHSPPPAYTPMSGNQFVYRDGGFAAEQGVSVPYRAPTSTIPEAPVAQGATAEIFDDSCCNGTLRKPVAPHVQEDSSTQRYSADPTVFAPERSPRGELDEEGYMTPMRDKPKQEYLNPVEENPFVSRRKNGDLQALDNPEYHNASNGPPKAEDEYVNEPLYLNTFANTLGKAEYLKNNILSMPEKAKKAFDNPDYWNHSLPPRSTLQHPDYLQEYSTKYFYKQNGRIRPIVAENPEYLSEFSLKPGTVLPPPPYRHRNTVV

The structures appear in SMILES notation.

Ephrin type-A receptor 7 (Homo sapiens), sequence (Q15375 28-998 limits assumed): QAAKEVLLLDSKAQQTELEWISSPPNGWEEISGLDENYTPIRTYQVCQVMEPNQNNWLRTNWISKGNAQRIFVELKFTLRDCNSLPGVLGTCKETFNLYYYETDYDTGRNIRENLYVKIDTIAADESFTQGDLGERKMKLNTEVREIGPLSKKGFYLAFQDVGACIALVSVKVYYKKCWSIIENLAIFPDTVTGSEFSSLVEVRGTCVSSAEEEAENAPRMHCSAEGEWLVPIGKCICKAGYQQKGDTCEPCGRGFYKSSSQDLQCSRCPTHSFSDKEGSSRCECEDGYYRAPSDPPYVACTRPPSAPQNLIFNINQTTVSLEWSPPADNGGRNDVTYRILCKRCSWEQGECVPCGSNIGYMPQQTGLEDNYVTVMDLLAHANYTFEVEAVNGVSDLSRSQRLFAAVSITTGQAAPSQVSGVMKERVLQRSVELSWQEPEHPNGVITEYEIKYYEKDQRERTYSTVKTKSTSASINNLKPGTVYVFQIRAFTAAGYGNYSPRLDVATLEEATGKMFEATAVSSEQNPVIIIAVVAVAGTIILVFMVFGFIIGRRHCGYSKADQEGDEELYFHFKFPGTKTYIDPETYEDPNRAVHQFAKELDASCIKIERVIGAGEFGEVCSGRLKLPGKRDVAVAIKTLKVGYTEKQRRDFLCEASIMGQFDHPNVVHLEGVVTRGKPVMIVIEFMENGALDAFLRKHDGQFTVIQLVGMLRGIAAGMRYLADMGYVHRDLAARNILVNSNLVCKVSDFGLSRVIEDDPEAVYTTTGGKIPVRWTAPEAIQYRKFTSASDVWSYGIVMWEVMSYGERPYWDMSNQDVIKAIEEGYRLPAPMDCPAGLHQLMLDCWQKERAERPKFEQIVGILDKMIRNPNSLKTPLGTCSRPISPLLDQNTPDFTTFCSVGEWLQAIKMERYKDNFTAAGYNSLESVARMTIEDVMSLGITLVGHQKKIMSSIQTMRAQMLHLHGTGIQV

One may read the residual activity as the signal under treatment as a percentage of the control signal. For `c1ccc2c(-c3ccncc3)c[nH]c2c1`, the residual activity is 92% in test [1]; 109% in test [2]; 98% in test [3]; 102% in test [4]; 111% in [5]; 99% in [6]. Besides, the residual activity was determined as 84% in test [7]; 96% in test [8]; 92% in test [9]; 108% in test [10]; 110% in test [11]; 108% in test [12]. Moreover, the residual activity in test [13] is 111%; in [14], 106% (inactive); in test [15] it was 112%; in [16], 111%; in test [17] it was 108%; in [18], 88%.

These data come from ChEMBL document CHEMBL2218924, “A broad activity screen in support of a chemogenomic map for kinase signalling research and drug discovery” (Biochem J, 2013).
